Eight compounds from PubChem BioAssay (NCI) can be followed below.

Common to all, as to assay: NCI-60 one-dose screen, 48 h (100 = growth as untreated, 0 = no growth, -100 = all killed)
The subject of one test is HCT-15 colon. The following applies: 10 µM unless noted.
A further test has as its system HT29 colon. The following applies: 10 µM unless noted.
Another test deals with SNB-75 CNS. As to conditions: 10 µM unless noted.
A further test relates to SNB-19 CNS. As to conditions: 10 µM unless noted.
The subject of the next test is U251 CNS. As to conditions: 10 µM unless noted.
The subject of the next test is SK-MEL-5 melanoma. The following applies: 10 µM unless noted.
The subject of the next test is UACC-62 melanoma. As to conditions: 10 µM unless noted.
The next test relates to LOX IMVI melanoma. As to conditions: 10 µM unless noted.
In another test the test system is SK-MEL-28 melanoma. As to conditions: 10 µM unless noted.
Another test relates to SK-MEL-2 melanoma. The following applies: 10 µM unless noted.
Another test deals with EKVX NSCLC. As to conditions: 10 µM unless noted.
A further test relates to SN12C renal. The following applies: 10 µM unless noted.
In a further test the test system is UO-31 renal. As to conditions: 10 µM unless noted.
In a further test the test system is ACHN renal. The following applies: 10 µM unless noted.
A further test relates to CAKI-1 renal. The following applies: 10 µM unless noted.
The next test concerns A498 renal. As to conditions: 10 µM.
The next test concerns HL-60(TB) leukemia. The following applies: 10 µM unless noted.
The subject of a further test is CCRF-CEM leukemia. As to conditions: 10 µM unless noted.
The next test has as its system PC-3 prostate. The following applies: 10 µM unless noted.
Another test relates to TK-10 renal. As to conditions: 10 µM unless noted.

The panel holds about 83,000 compounds, 20% with a hit somewhere; the sample as a whole holds those more often.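 How to read the values: 0–100, growth inhibition (40 = 60% inhibited); 0, no net growth; -100 to 0, cell death (-40 = 40% of starting cells died; -100 = all dead).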 A number with no mark means an inactive call. The source made the active and inactive calls. How the source made its calls: active means growth percent below 10; inactive means the rest.

As for `COC(=O)[C@@H](C)C[C@H](Cc1ccccc1)NC(=O)c1csc([C@@H](C[C@H](C(C)C)N(C)C(=O)[C@@H](NC(=O)[C@H]2CCCCN2C)C2CCCCC2)OC(C)=O)n1`, the growth with HCT-15 colon is 10.8%; in the test with HT29 colon it was -0.416% (active); in the test on SNB-75 CNS, 5.81% (active); in the test with SNB-19 CNS, 64.5%; with U251 CNS, -19.4% (active); in the test on SK-MEL-5 melanoma, -56.2% (active). Further, the growth with UACC-62 melanoma was 36.3%; with LOX IMVI melanoma, 12.5%; in the test on SK-MEL-28 melanoma, 38%; with SK-MEL-2 melanoma, 11.2%; in the test on EKVX NSCLC it was 25%; in the test with SN12C renal it was 12.6%. The growth in the test with UO-31 renal is 31.7%; in the test on ACHN renal, 11.4%; in the test on CAKI-1 renal, 14.5%; in the test on A498 renal, -10.2% (active); in the test with HL-60(TB) leukemia, -51.9% (active); in the test on CCRF-CEM leukemia, 0.645% (active).

Regarding `CC(=O)[O][Hg][c]1c(N)c(C)cc(C)c1F`, the growth with HCT-15 colon was -14.2% (active); with HT29 colon it was 10% (active); in the test with SNB-75 CNS, 32%; in the test with SNB-19 CNS it was 112%; in the test with PC-3 prostate, 51.9%; in the test with SK-MEL-5 melanoma, 41%. For the same compound, the growth is 27.8% in the test with UACC-62 melanoma; -70.1% (active) in the test with LOX IMVI melanoma; -39.1% (active) in the test on SK-MEL-28 melanoma; 11.6% in the test with SK-MEL-2 melanoma; 5.86% (active) in the test with SN12C renal; 35.1% with UO-31 renal. Besides, the growth in the test on TK-10 renal is 97.4%; in the test with ACHN renal, 62.9%; in the test with CAKI-1 renal it was 45.8%; in the test with A498 renal, 101%; in the test with HL-60(TB) leukemia it was -12.7% (active); in the test with CCRF-CEM leukemia, -6.01% (active).

Regarding `CN(C)C(=O)Oc1ccccc1`, the growth with HCT-15 colon was 98.1%; with HT29 colon, 118%; with SNB-75 CNS, 89.1%; with SNB-19 CNS it was 115%; in the test with U251 CNS, 103%; with SK-MEL-5 melanoma it was 113%. For the same compound, the growth was 109% in the test on UACC-62 melanoma; 92.4% in the test on LOX IMVI melanoma; 108% in the test on SK-MEL-2 melanoma; 104% with EKVX NSCLC; 106% in the test on SN12C renal; 103% with UO-31 renal. For the same compound, the growth in the test on TK-10 renal was 107%; in the test with ACHN renal, 101%; in the test on HL-60(TB) leukemia, 94.5%; in the test on CCRF-CEM leukemia, 104%.

For `CC(C)=CCC/C(C)=C/C=N\N=C(/N)N[N+](=O)[O-]`, the growth in the test on HCT-15 colon is 97.6%; in the test with HT29 colon, 97.6%; in the test on SNB-75 CNS, 89.8%; in the test with SNB-19 CNS, 99.2%; with U251 CNS, 93.5%; in the test with SK-MEL-5 melanoma it was 98.8%. Further, the growth was 95.6% in the test with UACC-62 melanoma; 94.8% in the test on LOX IMVI melanoma; 114% in the test on SK-MEL-28 melanoma; 92.9% with SK-MEL-2 melanoma; 100% with SN12C renal; 69.7% with UO-31 renal. In addition, the growth with TK-10 renal was 87.4%; in the test with ACHN renal, 109%; with CAKI-1 renal, 84.9%; in the test on A498 renal it was 83.9%; in the test with HL-60(TB) leukemia, 113%; in the test with CCRF-CEM leukemia it was 93.3%.

As to `O=C(NCCN1CC1)C(=O)NCCN1CC1`, the growth with HCT-15 colon is 95.2%; with HT29 colon it was 68.9%; in the test with SNB-75 CNS, 76%; with SNB-19 CNS, 101%; in the test on PC-3 prostate, 93.2%; with SK-MEL-5 melanoma it was 94.6%. Further, the growth with UACC-62 melanoma was 91.7%; with LOX IMVI melanoma, 80.2%; in the test with SK-MEL-28 melanoma, 102%; in the test with SK-MEL-2 melanoma it was 97.1%; with SN12C renal it was 87.3%; in the test with UO-31 renal, 96.4%. The growth with TK-10 renal was 83.6%; in the test with ACHN renal, 67.9%; with CAKI-1 renal, 20.9%; in the test with A498 renal it was 105%; in the test with HL-60(TB) leukemia, 63.1%; in the test with CCRF-CEM leukemia it was 56.8%.

For the compound `CC(=O)O[C@H]1C(=O)[C@@]2(C)[C@H]([C@H](OC(=O)c3ccccc3)[C@]3(O)C[C@H](OC(=O)[C@H](OC(=O)OCC4COC(C)(C)O4)[C@@H](NC(=O)c4ccccc4)c4ccccc4)C(C)=C1C3(C)C)[C@]1(OC(C)=O)CO[C@@H]1C[C@@H]2O` (some centres not stated), the growth in the test with HCT-15 colon was 29.2%; in the test with HT29 colon, 9.74% (active); in the test on SNB-75 CNS, 41.9%; in the test with SNB-19 CNS it was 36.6%; in the test with U251 CNS, 34.4%; in the test on SK-MEL-5 melanoma it was 44.1%. Moreover, the growth with UACC-62 melanoma was 34.4%; with SK-MEL-28 melanoma, 43.8%; with SK-MEL-2 melanoma it was 54.2%; in the test with EKVX NSCLC, 70.8%; in the test on SN12C renal it was 51.7%; in the test with UO-31 renal, 71.3%. Also, the growth in the test with TK-10 renal was 79.6%; with ACHN renal, 66.5%; in the test on CAKI-1 renal, 37.5%; with A498 renal, 47.1%; with HL-60(TB) leukemia, 12.8%; in the test on CCRF-CEM leukemia, 31.3%.

Turning to `CC12CCC3C(C=CC4=C(N)C(=O)CCC43C)C1CCC2=O` (configuration not stated), the growth in the test on HCT-15 colon is 73%; with HT29 colon, 51.2%; in the test on SNB-75 CNS, 94.2%; with SNB-19 CNS, 103%; with U251 CNS it was 54.2%; in the test on SK-MEL-5 melanoma, 69.7%. The growth with UACC-62 melanoma was 81%; in the test on LOX IMVI melanoma it was 60.6%; in the test on SK-MEL-28 melanoma, 103%; in the test on SK-MEL-2 melanoma, 74.4%; in the test with EKVX NSCLC, 98%; in the test on SN12C renal, 88.5%. In addition, the growth in the test with TK-10 renal was 85.6%; with ACHN renal it was 88.2%; in the test on CAKI-1 renal, 84.1%; in the test on A498 renal it was 99.2%; in the test with HL-60(TB) leukemia, 52.5%; in the test on CCRF-CEM leukemia, 6.62% (active).

As to `COC(=O)[C@]12CCC(C)(C)C[C@H]1[C@H]1C(=O)C[C@@H]3[C@@]4(C)C[C@@]5(CC(C)(C)[C@@H]4CC[C@@]3(C)[C@]1(C)CC2)OO[C@@](C)(C(F)(F)F)O5`, the growth was 95.3% in the test with HCT-15 colon; 102% in the test with HT29 colon; 74.9% in the test on SNB-75 CNS; 91.7% in the test with SNB-19 CNS; 86.7% in the test on PC-3 prostate; 99.5% with SK-MEL-5 melanoma. For the same compound, the growth with UACC-62 melanoma is 84.3%; in the test on LOX IMVI melanoma, 95.7%; in the test with SK-MEL-28 melanoma it was 107%; in the test on EKVX NSCLC, 93.6%; in the test with SN12C renal it was 92.4%; with UO-31 renal, 87.8%. In addition, the growth in the test on TK-10 renal was 95.7%; in the test on ACHN renal it was 93.6%; in the test with CAKI-1 renal, 68.7%; in the test with A498 renal, 78.2%; in the test on HL-60(TB) leukemia, 101%; with CCRF-CEM leukemia, 94.8%.
